A selection: hits, their analogues and other compounds. The true share with any hit is near 3.1%.
MLL AF4-AF9 inh – blocks AF4 peptide binding to human AF9 | P42568 | AlphaScreen, biotin-AF4 peptide binding to FLAG-AF9 | inhibition, % at 10 µM | actives 0.47% (n = 350,000) | AID 651704;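 active means every replicate reaching a set inhibition limit, whatever the replicate mean, cut at about 25% in these data; inconclusive means mean inhibition reaches that limit but some replicates miss it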;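 further: 0% = plate neutral control median and 100% = total signal loss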
GSIS activator – GLuc luminescence reporter in INS-1E cells, primary screen for activators of glucose-dependent secretion of insulin; INS-1E GLuc reporter insulin secretion, 2-3 h; activation, % at 16.6 µM; actives 0.61% (n = 370,000); AID 743287;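 active means lowest replicate activation of at least 40%, so every replicate reaches that level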;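 further: 0% = median of neutral control wells and 100% = median of IBMX positive control wells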
DENV2 CPE – DENV2-induced cell death inhibition | DENV2-infected cells, cytopathic effect rescue, plate reader | CPE inhibition, % at 9.99 µM | actives 1.7% (n = 350,000); in the data active means CPE inhibition above about 20%, passing the limit was not always enough; inconclusive means no clear call, values can overlap the other calls; tested in BHK-21 cells;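 further: 0% = median of neutral control wells and 100% = median of positive control wells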
RAD52 inh – RAD52 (human) annealing inhibition. P43351. recombinant RAD52 DNA annealing, FRET fluorescence. inhibition, % at 18.7 µM. actives 0.46% (n = 360,000). AID 651710;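 active means every replicate showing at least 50% inhibition; inconclusive means mean inhibition at least 50% but not in every replicate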
Target sequence (P43351 whole entry, looked up): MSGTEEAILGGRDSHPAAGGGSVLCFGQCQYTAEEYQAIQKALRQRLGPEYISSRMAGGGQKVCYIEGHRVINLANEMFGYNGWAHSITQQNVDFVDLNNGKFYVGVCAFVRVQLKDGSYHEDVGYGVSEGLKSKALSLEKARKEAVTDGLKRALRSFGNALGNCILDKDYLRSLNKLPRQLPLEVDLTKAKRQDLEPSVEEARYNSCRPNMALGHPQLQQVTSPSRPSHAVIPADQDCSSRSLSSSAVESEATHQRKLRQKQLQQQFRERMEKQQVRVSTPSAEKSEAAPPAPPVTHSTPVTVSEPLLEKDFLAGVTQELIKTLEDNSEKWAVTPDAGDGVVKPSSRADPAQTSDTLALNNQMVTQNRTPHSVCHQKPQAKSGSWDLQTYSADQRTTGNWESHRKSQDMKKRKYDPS
RAD54 inh – inhibitors of human RAD54 branch migration; RAD54 Holliday junction branch migration, FAM/BHQ fluorescence; actives 0.14% (n = 360,000); inhibition, % at 10.4 µM; Q92698;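 active means mean normalized replicate activity at least 40 and at least half of replicates scoring 40 or more; inconclusive means only one of the two criteria met; inactive means mean below 40 and under half of replicates reaching 40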;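 further: 0% = median of neutral control wells and 100% = median of positive control wells; inhibitors cause a drop in the FAM fluorescence signal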
dFosB act-1 – activators of mouse delta FosB homodimer; purified delta FosB, TAMRA-CDK5 oligo fluorescence polarization; percent of positive-control signal above neutral wells; activation, % at 25 µM; actives 0.99% (n = 340,000);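 active means mean activation above about 17%, with every replicate also reaching it, limit read from the data, passing the limit was not always enough; inconclusive means only one of the two conditions met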
Target sequence (P13346 whole entry, looked up): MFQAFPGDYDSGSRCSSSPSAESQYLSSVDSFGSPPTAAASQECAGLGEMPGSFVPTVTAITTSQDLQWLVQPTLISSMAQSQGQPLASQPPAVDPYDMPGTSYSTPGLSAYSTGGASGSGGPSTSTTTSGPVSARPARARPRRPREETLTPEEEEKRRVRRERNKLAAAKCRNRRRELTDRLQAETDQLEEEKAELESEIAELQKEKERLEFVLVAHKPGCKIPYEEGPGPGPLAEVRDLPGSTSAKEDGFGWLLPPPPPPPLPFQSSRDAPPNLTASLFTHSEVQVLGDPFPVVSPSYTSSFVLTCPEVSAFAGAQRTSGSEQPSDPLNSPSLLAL
dFosB act-2 – enhances mouse delta FosB homodimer binding to DNA. shares compounds with dFosB act-1. purified delta FosB, TAMRA-CDK5 oligo fluorescence polarization; normalised: neutral wells 0, positive control 100. activation, % at 24.9 µM. 2,400 tested, under 10 active. AID 588690;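 active means highest replicate activation at or above 34% and every replicate reaching that threshold; inconclusive means meets only one of the two criteria; inactive means meets neither criterion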;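 further: higher polarization means more probe DNA bound by delta FosB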
An asterisk follows results filed as active; ? = inconclusive; · = no result given.

SMILES | MLL AF4-AF9 inh | GSIS activator | DENV2 CPE | RAD52 inh | RAD54 inh | dFosB act-1 | dFosB act-2
Cc1ccc(SCc2c(C(=O)N/N=C/c3ccoc3)nnn2-c2nonc2N)cc1 | -0.2 | 17.6 | 1.3 | -46.9 | -1.0 | -14.2 | ·
O=C(CNC(=O)c1ccc2ccccc2c1)OCC(=O)N1CCN(S(=O)(=O)c2ccc3ccccc3c2)CC1 | -0.5 | 6.4 | -6.0 | -5.1 | 4.3 | 21.8* | -9.1
CC(=O)c1cc2c(cc1N/C(=N/S(=O)(=O)c1ccc(Br)cc1)c1ccccc1)OCO2 | -2.6 | 6.4 | -2.9 | 6.9 | -1.9 | 62.4* | -1.3
CO[C@@H]1CN(C)C(=O)c2cc(NC(=O)C3CCC3)ccc2OC[C@@H](C)N(C(=O)CN(C)C)C[C@@H]1C | -0.7 | 10.5 | -2.2 | 20.7 | 0.9 | · | ·
CC(=O)Nc1ccc2c(c1)C(=O)N(C)[C@@H]1CC[C@@H](CC(=O)N3CCc4ccccc4C3)O[C@@H]1CO2 | · | -2.0 | 4.7 | · | -8.7 | · | ·
Cc1cccc(NC(=O)NNC(=O)COc2ccc(Cl)cc2)c1 | · | 11.5 | · | · | · | 34.8* | 2.3
COc1ccc(-c2ccc3c(N)c(C(=O)c4ccc(OC)c(OC)c4)sc3n2)cc1 | · | 171.7* | · | · | -1.1 | 29.9* | 8.6
O=C(C[C@H]1C/C=C\CC[C@@H](Cc2ccc(F)cc2)C(=O)O[C@@H](c2ccccc2)CNC1=O)N[C@@H](CO)Cc1ccccc1 | -4.5 | -5.0 | -9.0 | 12.0 | -3.9 | 116.0* | -0.3
CCCNC(=O)CCCCn1c(=S)[nH]c2c([nH]c3ccc(OC)cc32)c1=O | -2.3 | 6.8 | -3.1 | -5.5 | · | 10.1 | ·
COc1ccccc1C#Cc1ccc2c(c1)[C@H]1[C@H](CCN1S(=O)(=O)c1ccc(C)cc1)[C@@H](CO)N2 | 2.0 | 4.5 | -1.2 | 1.1 | · | · | ·
Cc1cccc(NC(=O)NNC(=O)c2cc(-c3ccccc3Cl)nc3ccccc23)c1 | · | · | · | · | 5.4 | 20.5* | -0.2
COCc1cn(CC[C@@H]2CC[C@H](NC(=O)c3ccc(F)cc3)[C@@H](CO)O2)nn1 | -5.5 | 1.2 | -3.4 | -11.1 | -7.4 | · | ·
COc1ccc(C(=O)Nc2ccccc2-c2nnn(CC(=O)Nc3ccc4c(c3)OCCO4)n2)cc1 | · | · | · | · | -0.4 | 33.3* | 2.4
Cc1ccc(COc2ccc(/C=N/NC(=O)c3nnn(-c4nonc4N)c3COc3ccc(F)cc3)cc2)cc1 | -1.8 | 0.1 | -0.8 | -7.2 | 9.7 | 48.5* | -0.1
COc1ccc2c3c(n(C)c2c1)[C@@H](CO)N(CC1CCCC1)CC31CCN(C(=O)Nc2ccccc2)CC1 | 2.8 | -12.8 | -11.3 | -99.5 | · | · | ·
CN(C)c1nc(N)nc(CSc2nc3cc(Cl)ccc3o2)n1 | · | · | · | · | -6.4 | 28.5* | 5.9
Cc1ccc(C)c(NC(=O)c2ccccc2NS(=O)(=O)c2cc([N+](=O)[O-])ccc2C)c1 | -1.3 | -5.8 | -1.1 | 3.2 | 4.4 | 27.4* | 5.7
C[C@@H]1CN([C@H](C)CO)C(=O)c2cc(NC(=O)C3CC3)ccc2O[C@H]1CN(C)C(=O)Nc1ccc2c(c1)OCO2 | -9.1 | 8.1 | 10.9 | 0.9 | -3.3 | · | ·
CCOc1ccc2[nH]c3c(=O)n(CCc4ccc(OC)cc4)cnc3c2c1 | -6.7 | 10.0 | -3.6 | -10.0 | 3.6 | 18.3* | -1.4
CCC(=O)N1C[C@H]2[C@@H](c3ccccc31)[C@@H](CO)N2C(=O)Nc1ccccc1F | 0.5 | 2.8 | 2.6 | -2.5 | 10.3 | · | ·
COc1ccc(NC(=O)c2cn(C)c(=O)c3cc(OC)c(OC)cc23)c(OC)c1 | -1.9 | -3.2 | ? | -7.4 | 20.7 | 19.7* | 2.3
CCN1CCN(C(=O)/C=C/c2ccc(C(C)C)cc2)CC1 | 3.3 | -5.0 | 19.1 | -15.8 | -0.9 | 4.9 | ·
CCO[C@@H]1OC(C(=O)N2CCCC2)=C[C@H](c2ccc3c(c2)OCO3)[C@H]1CCCO | -3.7 | · | -15.1 | 3.9 | · | · | ·
C[C@@H](O)C#Cc1cnc2c(c1)C(=O)N([C@@H](C)CO)C[C@H](C)[C@@H](CN(C)C(=O)c1ccccc1)O2 | 0.4 | -6.2 | -7.6 | -5.8 | -0.9 | · | ·
Cc1ccc(CSc2nnc(-c3ccc(S(=O)(=O)N4CCCC4)cc3)o2)cc1 | · | · | · | · | 3.4 | 7.5 | ·
SMILES | MLL AF4-AF9 inh | GSIS activator | DENV2 CPE | RAD52 inh | RAD54 inh | dFosB act-1 | dFosB act-2
O=C(Nc1ncn[nH]1)c1cc(S(=O)(=O)Nc2cccc(C(F)(F)F)c2)ccc1Cl | -3.5 | 7.2 | · | -9.9 | · | 57.5* | 0.9
COc1ccccc1N(C)S(=O)(=O)c1ccc(C(=O)OCC(=O)Nc2ccc(C(N)=O)cc2)cc1 | -0.8 | -5.7 | 1.4 | -19.0 | 5.1 | 65.9* | 2.4
Cc1ccc(C(=O)CCC(=O)NNC(=O)c2ccccc2O)cc1 | -1.6 | 8.1 | -0.3 | -22.7 | -11.5 | 23.1* | -1.4
COC(=O)Nc1nnc(COc2cccc(C)c2)s1 | -1.6 | -14.4 | 2.3 | -24.9 | · | -8.1 | ·
COc1ccc(Cn2c(SCc3ccccc3C)nc3cc(OC)c(OC)cc3c2=N)cc1 | · | · | · | · | 10.1 | 45.3* | 1.8
O=C(COc1ncnc2ccc(Br)cc12)NCc1ccco1 | -17.2 | 8.9 | -6.5 | -7.4 | -4.5 | 22.4* | -6.5
COc1ccc(C)cc1NC(=O)CCC(=O)Nc1nnc(C2CCCCC2)s1 | -0.2 | 1.0 | -5.6 | -12.1 | -4.3 | 40.0* | -8.2
OCC[C@H]1C[C@H](O)[C@@H](O)[C@@]2(Cc3ccccc3CCO2)O1 | -0.7 | -5.4 | ? | -10.0 | -3.8 | 5.0 | ·
CSc1nc2sc(-c3ccccc3)cc2c(=O)n1N | · | · | · | · | 3.7 | 65.3* | 4.2
CCOc1ccc(CCN2C(=S)N([C@@H](CC(C)C)CN3CCCC3CN3C(=S)NC[C@@H]3CC(C)C)C[C@@H]2Cc2ccc(O)cc2)cc1 (stereo partly drawn) | 4.4 | -8.4 | 0.9 | -22.6 | 6.4 | 37.5* | 3.4
C[C@@H]1CCCCO[C@@H](CN(C)C(=O)Cc2ccccc2)[C@H](C)CN([C@H](C)CO)C(=O)c2cc(NS(=O)(=O)c3ccc(F)cc3)ccc2O1 | · | -20.8 | -1.5 | · | -15.8 | · | ·
Cc1csc(NC(=O)c2cc3c(s2)-c2ccccc2OC3)n1 | -5.9 | -6.3 | -1.4 | -58.9 | 8.1 | 34.9* | -1.6
C[C@H]1CN([C@@H](C)CO)C(=O)c2cc(NC(=O)Cc3ccccc3)ccc2O[C@@H]1CN(C)S(=O)(=O)c1ccccc1 | -1.7 | 2.5 | -5.2 | -23.3 | 3.3 | · | ·
CCC(=O)N1CCCCN2[C@@H](CO)[C@@H](c3ccc(C#Cc4ccccc4F)cc3)[C@@H]2C1 | -5.4 | -3.1 | ? | 11.7 | 3.1 | · | ·
O=C(CCc1ccccc1)Nc1nc2n(n1)C(c1ccccc1)CC(=O)N2 (stereo not drawn) | · | 6.0 | · | -11.6 | -6.5 | 27.0* | -0.7
CN(C)C(=O)C[C@@H]1C[C@@H]2c3cc(NC(=O)Nc4ccccc4F)ccc3O[C@@H]2[C@H](CO)O1 | -1.4 | 13.9 | 8.7 | -18.3 | -10.1 | · | ·

Screens: PubChem, Broad Institute
